Measured values published in PubChem BioAssay AID1159580 (chemical genetic matrix, 2015).
Several values for one entry are separate records, joined by “and”; a condition that tells them apart may be missing. Equal values may be shown once. Among all 5,500 compounds or so, about 2,000 (36%) were called active. Another 18% or so got no clear call; they are omitted. No stated cut-off is given here; in the data, active means normalized growth mostly below about 0.91 (no sharp cut-off); inconclusive means no clear call, values can overlap the other calls; inactive means mostly above about 0.92. The list shows a part of the results.

Assay: chemical genetic growth profiling, strain panel (AID 1159580);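 further: tested at 20 µM; growth read once vehicle control cultures reached saturation at 30 °C; 1 = growth at the plate median or of vehicle wells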
Settings: S. cerevisiae deletion strains, growth OD

Measured: normalized growth

NCC(O)c1ccc(O)cc1 (stereo not given)
inactive: locus YAL013W, strain DEP1, stronger effect = lower value 0.996 and 1.01 | locus YAL021C, strain ccr4, stronger effect = lower value 1.01 | locus YAL026C, strain drs2, stronger effect = lower value 1.01 | locus YAL030W, strain snc1, stronger effect = lower value 0.997 | locus YAL040C, strain CLN3, stronger effect = lower value 1 | locus YBL061C, strain skt5, stronger effect = lower value 1.01 | locus YBR009C, strain hhf1, stronger effect = lower value 0.995 | locus YBR021W, strain FUR4, stronger effect = lower value 0.987 | locus YBR023C, strain chs3, stronger effect = lower value 0.998 | locus YBR171W, strain sec66, stronger effect = lower value 0.995 | locus YBR229C, strain ROT2, stronger effect = lower value 0.977 | locus YBR231C, strain swc5, stronger effect = lower value 1.02 | locus YBR279W, strain paf1, stronger effect = lower value 1.02 | locus YCL011C, strain gbp2, stronger effect = lower value 1.03 | locus YCL016C, strain dcc1, stronger effect = lower value 1.03 | locus YCL029C, strain bik1, stronger effect = lower value 0.966 | locus YCL061C, strain MRC1 (second series), stronger effect = lower value 1.01 | locus YCL069W, strain vba3, stronger effect = lower value 1 | locus YCR088W, strain abp1, stronger effect = lower value 0.993 | locus YDL005C, strain med2, stronger effect = lower value 0.998 | locus YDL035C, strain GPR1, stronger effect = lower value 1.01 | locus YDL040C, strain nat1, stronger effect = lower value 0.999 | locus YDL074C, strain BRE1, stronger effect = lower value 1 | locus YDL101C, strain DUN1, stronger effect = lower value 0.987 | locus YDL134C, strain PPH21, stronger effect = lower value 0.996 | locus YDL185W, strain tfp1, stronger effect = lower value 0.977 | locus YDL192W, strain arf1, stronger effect = lower value 0.984 | locus YDR001C, strain nth1, stronger effect = lower value 1.01 | locus YDR069C, strain doa4, stronger effect = lower value 0.996 | locus YDR101C, strain arx1, stronger effect = lower value 0.987 | locus YDR137W, strain rgp1, stronger effect = lower value 1.02 | locus YDR150W, strain NUM1, stronger effect = lower value 1.01 and 1 | locus YDR159W, strain sac3, stronger effect = lower value 0.963 | locus YDR162C, strain NBP2, stronger effect = lower value 0.999 | locus YDR195W, strain ref2 0.947 | locus YDR297W, strain sur2, stronger effect = lower value 1.02 | locus YDR318W, strain mcm21, stronger effect = lower value 0.963 | locus YDR334W, strain swr1, stronger effect = lower value 1 | locus YDR335W, strain msn5, stronger effect = lower value 1.01 | locus YDR363W, strain ESC2, stronger effect = lower value 1 | locus YDR388W, stronger effect = lower value 0.97 | locus YDR392W, strain spt3, stronger effect = lower value 0.995 | locus YDR502C, strain sam2, stronger effect = lower value 0.988 | locus YEL003W, strain gim4, stronger effect = lower value 1.01 | locus YEL037C, strain rad23, stronger effect = lower value 1.01 | locus YEL061C, strain CIN8 (second series), stronger effect = lower value 0.999 | locus YEL061C, strain CIN8, stronger effect = lower value 1 | locus YER002W, strain NOP16, stronger effect = lower value 1 | locus YER015W, strain faa2, stronger effect = lower value 1.01 | locus YER016W, strain bim1, stronger effect = lower value 0.999 | locus YER110C, stronger effect = lower value 0.976 | locus YER111C, strain swi4, stronger effect = lower value 1.01 | locus YER155C, strain BEM2 (second series), stronger effect = lower value 0.977 | locus YER155C, strain BEM2, stronger effect = lower value 0.99 | locus YER167W, strain BCK2, stronger effect = lower value 0.992 | locus YFR010W, strain ubp6, stronger effect = lower value 0.998 | locus YGL078C, strain dbp3, stronger effect = lower value 0.988 | locus YGL086W, strain mad1, stronger effect = lower value 0.993 | locus YGL167C, strain pmr1, stronger effect = lower value 0.997 | locus YGL173C, strain kem1, stronger effect = lower value 1.01 | locus YGL227W, strain vid30, stronger effect = lower value 0.995 | locus YGL240W, strain doc1, stronger effect = lower value 0.985 | locus YGL248W, strain PDE1, stronger effect = lower value 0.989 | locus YGL253W, strain hxk2, stronger effect = lower value 1.03 | locus YGR078C, strain PAC10, stronger effect = lower value 0.989 and 1.03 | locus YGR135W, strain pre9, stronger effect = lower value 0.984 | locus YGR229C, strain SMI1, stronger effect = lower value 1 and 1.01 | locus YGR252W, strain gcn5, stronger effect = lower value 1.03 | locus YHR013C, strain ard1, stronger effect = lower value 0.978 | locus YHR027C, strain rpn1, stronger effect = lower value 1.01 | locus YHR030C, strain SLT2, stronger effect = lower value 0.983 and 0.979 | locus YHR079C, strain IRE1 (second series), stronger effect = lower value 0.975 | locus YHR079C, strain IRE1, stronger effect = lower value 0.982 | locus YHR094C, strain hxt1, stronger effect = lower value 0.986 | locus YHR129C, strain ARP1, stronger effect = lower value 0.994 | locus YHR142W, strain chs7, stronger effect = lower value 1.02 | locus YHR200W, strain rpn10, stronger effect = lower value 0.98 | locus YIL066C, strain RNR3, stronger effect = lower value 0.998 | locus YIL073C, strain SPO22, stronger effect = lower value 0.986 | locus YIL125W, strain kgd1, stronger effect = lower value 0.982 | locus YIR030C, strain dcg1, stronger effect = lower value 0.983 | locus YJL092W, strain hpr5, stronger effect = lower value 1.01 | locus YJL095W, strain BCK1 (second series), stronger effect = lower value 1.01 | locus YJL095W, strain BCK1, stronger effect = lower value 0.962 and 1 | locus YJL115W, strain asf1, stronger effect = lower value 1.01 | locus YJL129C, strain trk1, stronger effect = lower value 1.01 | locus YJL134W, strain LCB3, stronger effect = lower value 0.995 | locus YJL154C, strain vps35, stronger effect = lower value 0.99 | locus YJL164C, strain tpk1, stronger effect = lower value 0.994 | locus YJL166W, strain qcr8, stronger effect = lower value 0.999 | locus YJL168C, strain set2, stronger effect = lower value 0.976 | locus YJL187C, strain SWE1 (second series), stronger effect = lower value 0.988 | locus YJR043C, strain POL32, stronger effect = lower value 0.994 | locus YJR066W, strain TOR1, stronger effect = lower value 0.919 | locus YJR075W, strain HOC1, stronger effect = lower value 0.993
